Activity calls are given as the source filed them. The calls were made as follows: active = hit-call score of the fitted dose curve at least 0.9, where 1 is the maximum; inactive = score below 0.9.

A word on the AC50: it is the concentration giving half of the maximal activity seen.

The test is described as follows: CCTE_Padilla_ZF_Score.Tail: CCTE's 144 Hour Post-fertilization zebrafish Assay Score for Tail Malformation, Padilla Lab (AID 2284414). As for the experimental part: CCTE_Padilla_ZF_Phenotype_Score is a whole embryo, multiplexed assay using zebrafish ova exposed for 144 hours post fertilization on a 96-well plate.CCTE_Padilla_ZF_Score.Tail is one of one assay component(s) measured or calculated from the CCTE_Padilla_ZF_Phenotype_Score assay. It is designed to make measurements of zebrafish development as detected with brightfield microscopy of developing zebrafish embryos.Data from the assay component CCTE_Padilla_ZF_Score.Tail was analyzed into 1 assay endpoints. This assay endpoint, CCTE_Padilla_ZF_Score.Tail, was analyzed in the positive analysis fitting direction relative to DMSO as the negative control and baseline of activity. Using a type of viability reporter, gain-of-signal activity can be used to understand changes in developmentals as they relate to the whole embryo. To generalize the intended target to other relatable targets, this assay endpoint is annotated to the zebrafish development intended target family, where the subfamily is lower trunk morphogenesis.
Zebrafish husbandry: Wild type adult zebrafish (Danio rerio; undefined outbred stock obtained from Aquatic Research Organisms, Hampton, NH, 03842) were housed in an AAALAC-approved animal facility at 28C with a 14:10 h light: dark cycle (lights on at 08:30 h). Adult fish (2-3 females per male; density = 15-20 adults per tank) were kept in one of several 9-liter (L) flow-through colony tanks (Aquaneering Inc., San Diego, CA). All adults in a colony tank were placed in a 2 L (static) breeding tank (Aquatic Habitats, Apopka, FL) one hour prior to light onset. Typically, adults from two to three colony tanks were mated on the same day. Two hours after light onset the adults were returned to the colony tank. All embryos were gathered from each breeder tank, pooled, and placed in a 28C water bath for 2 h, followed by two washes with 0.06% bleach (v/v) in 10% Hanks' Balanced Salt Solution (13.7 mM NaCl 0.54 mM KCl, 25 uM Na2HPO4, 130 uM CaCl2 100 um MgSO4 and 420 um NaHCO3,), hereafter referred to as Hanks' solution, for 5 min in order to remove any residual bacteria or fungi. Immediately following washing, the embryos were examined, and healthy embryos were separated from dead or unfertilized eggs and moved into fresh Hanks'. Chemical exposures: Zebrafish embryos were exposed in 96-well plates. Between 6- and 8-hours post fertilization (hpf), healthy embryos (with chorions) were transferred, one embryo per well, into 96 well (0.5 mL) microtiter plates (Cell Culture-Treated, Flat-Bottom Microplate 96 well [Corning Costar, Kennebunk, ME; Cat 09-761-145]) filled with 200 uL of Hanks' solution. A random number generator was used to assign the order in which the rows of embryos were plated in 96 well plates each week. After plating, the embryos were dosed with 0.8 uL of the chemical dosing solution then immediately sealed with AlumaSeal II (Excel Scientific Inc, Victorville, CA) to prevent volatilization of the chemicals, and then placed in a leakproof secondary container. These containers were placed in an incubator maintained on a 14:10 h light: dark cycle at 26C for rearing. On 5 dpf, live larvae were gently moved out of the plate with test chemicals and into a new 96 well mesh plate (Millipore Corp., Bedford, MA) with just the Hanks' solution. Once within the mesh well plate, the animals were rinsed with 400 uL of fresh Hanks' three times, and then the plates were covered with a non-adhesive material (Microseal A, BioRad, Hercules, CA), plate lid added, and then plate sides wrapped in Parafilm (PM992, Bermis Company, Neenah, WI), and returned to the incubator. […]
As for `OCC(F)(F)OC(F)(F)C(F)(F)OC(F)(F)CO`, the outcome was inactive.

With `FC(F)(F)C(F)(C(F)(F)F)C(F)(F)C(F)(F)CC1CO1` (centres undefined), the result was inactive.

As for `O=C(O)C=CC(F)(C(F)(F)F)C(F)(F)F`, the call was inactive.

As to `O=C(O)C(F)(F)OC(F)(F)C(F)(F)OC(F)(F)F`, the molecule was called inactive.

For the molecule `NC(=O)C(F)(F)C(F)(F)F`, the molecule was classed as inactive.

For the molecule `O=C(O)C(F)(F)C(F)(F)C(=O)O`, the call was inactive.

As for `O=C(O)C(F)(OC(F)(F)C(F)(F)C(F)(F)F)C(F)(F)F` (centres undefined), the outcome was inactive.

On to `OCC(F)(F)OC(F)(F)C(F)(F)OC(F)(F)C(F)(F)OC(F)(F)F`, for which the AC50 was 20.2 µM (active).

Turning to `O=C(O)C(F)(F)OC(F)(F)C(F)(F)OC(F)(F)C(=O)O`, the call was inactive.

For the molecule `COC(=O)C(F)(F)C(F)(F)OC(F)(C(F)(F)F)C(F)(F)OC(F)=C(F)F` (centres undefined), the result was inactive.

For the molecule `C=CC(=O)OCC(F)(F)C(F)F`, the outcome was inactive.

As to `CC(O)C(F)(F)C(F)(F)F` (centres undefined), the molecule was called inactive.

`OCC(F)(F)OC(F)(F)C(F)(F)OC(F)(F)C(F)(F)OC(F)(F)CO`: the outcome was inactive.

As for `O=S(=O)(F)C(F)(F)C(F)(F)C(F)(F)C(F)(F)C(F)(F)C(F)(F)C(F)(F)C(F)(F)F`, the result was inactive.

(Values after PubChem BioAssay (EPA / NIEHS).)
